From PubChem BioAssay
D2 antagonist = HTS Assay for Allosteric Antagonists of the Human D2 Dopamine Receptor: Primary Screen for Antagonists. D(2) dopamine receptor (Homo sapiens), P14416. inhibition, % at 10 µM. HEK293 TREx D2 cells, calcium flux, dopamine EC80. 2% of 340,000 active. AID 485344, 2010; in the data active = inhibition above about 30%; inactive = below that, where a call was filed
Target sequence (P14416 whole entry, looked up): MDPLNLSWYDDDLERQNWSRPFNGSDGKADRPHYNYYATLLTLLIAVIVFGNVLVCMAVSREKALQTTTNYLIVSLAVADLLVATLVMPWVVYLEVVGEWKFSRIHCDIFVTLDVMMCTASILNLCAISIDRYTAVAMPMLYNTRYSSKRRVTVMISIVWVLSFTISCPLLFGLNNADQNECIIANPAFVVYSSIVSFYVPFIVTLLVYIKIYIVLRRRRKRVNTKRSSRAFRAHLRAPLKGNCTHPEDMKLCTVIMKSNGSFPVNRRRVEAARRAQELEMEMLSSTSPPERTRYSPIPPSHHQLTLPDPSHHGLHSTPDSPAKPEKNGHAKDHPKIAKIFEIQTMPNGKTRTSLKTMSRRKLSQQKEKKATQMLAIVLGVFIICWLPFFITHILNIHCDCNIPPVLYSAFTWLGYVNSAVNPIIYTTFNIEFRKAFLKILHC
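In this primary screen, negative modulation is detected by tracking calcium flux after an EC80 dopamine challenge in inducible HEK293 T-REx D2 cells preexposed to test compound for 180 s.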
B2AR arrestin = qHTS assay of beta-arrestin-biased ligands of beta2-adrenergic receptor | Beta-2 adrenergic receptor (Homo sapiens), P07550 | beta-arrestin recruitment to beta2AR, cell-based reporter | Potency, µM (highest dose often 46.1 µM), most hits filed as activators | 0.02% of 330,000 active | AID 492947, 2010; active = well fitted activation curve with a large enough effect; inconclusive = small, poorly fitted or top-dose-only effect; note: nearly all actives have a fitted effect of over 65% in size
D2 PAM-1 = Beta-Arrestin HTS for Positive Allosteric Modulators of the Human D2 Dopamine Receptor: Potentiators | D(2) dopamine receptor (Homo sapiens), P14416 | DiscoveRx D2 beta-arrestin cells, luminescence, 90 min; 100% = 57 uM dopamine signal | potentiation, % (concentration not given with the values) | 0.23% of 360,000 active | AID 624464, 2012; in the data active = potentiation above about 50%; inconclusive = mostly about 30% to 49%
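PathHunter beta-arrestin assay in DiscoveRx D2 cells. Compounds were added with an EC20 of dopamine (50 nM final) for 90 min at 37 deg C. Luminescence was read 1 h after detection reagent, with 57 uM dopamine as the EC100 control.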
D2 PAM-2 = HTS Assay for Positive Allosteric Modulators of the Human D2 Dopamine Receptor: Primary Screen for Potentiators; D(2) dopamine receptor (Homo sapiens), P14416; HEK293 T-REx D2, calcium flux, EC20 dopamine potentiation; potentiation, % at 10 µM; 0.34% of 340,000 active;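 active = potentiation over 3 SD above the plate norm, cut at about 30% in these data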
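Using a no-wash calcium dye in inducible, force-coupled HEK293 Trex cells expressing D2, we tracked fluorescence each second for 180 s after compound, then for 180 s after EC20 dopamine to detect augmented signalling.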
D2 ag-1 = Beta-Arrestin HTS for Positive Allosteric Modulators of the Human D2 Dopamine Receptor: Agonists; D(2) dopamine receptor (Homo sapiens), P14416; DiscoveRx PathHunter D2 beta-arrestin, luminescence, 90 min; 100% = 57 uM dopamine signal; activation, % (test concentration not listed); 0.084% of 360,000 active; in the data active = activation above about 40%; inconclusive = between about 15% and that limit
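DiscoveRx PathHunter D2 beta-arrestin cells (2,100/well) attached overnight, then compound-stimulated 90 min at 37 C in HBSS/10 mM HEPES/0.1% Tween-20 buffer; beta-galactosidase complementation read by luminescence after 1 h at ambient temperature. Dopamine 57 uM final (EC100) as control.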
D2 ag-2 = HTS Assay for Allosteric Agonists of the Human D2 Dopamine Receptor: Primary Screen for Agonists; D(2) dopamine receptor (Homo sapiens), P14416; HEK293 T-REx D2 cells, calcium flux agonist mode; activation, % at 2 µM; 0.53% of 340,000 active; AID 485358, 2010;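 active = activation over 3 SD above normal in the single-dose calcium agonist read, cut at about 30% in these data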
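Agonism scored from kinetic calcium signal (1 read/sec, 180 s) following compound pin transfer, after a 10 s baseline. Cells: HEK293 Trex line expressing inducible D2 receptor coupled to calcium, dye-loaded after overnight culture at 30 C.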
Hits are given with their value; . = inactive; ? = inconclusive; / = not tested or not shown. A selection: hits, their analogues and other compounds. The true share with any hit is near 2.4%.

SMILES | D2 antagonist | B2AR arrestin | D2 PAM-1 | D2 PAM-2 | D2 ag-1 | D2 ag-2
O=C(NCCc1ccccc1)c1ccc(CS(=O)(=O)c2ccc(Br)cc2)o1 | . | . | . | . | . | .
COC(=O)NCC(c1cccnc1)N1CCOCC1 (centres undefined) | . | . | . | . | . | .
CCSc1nnc(NC(=O)c2cc(C)on2)s1 | 55.6 | . | . | / | . | .
COc1ccc(NC(=O)c2nnn(CC(=O)Nc3ccc4c(c3)OCO4)c2N)c(OC)c1 | . | . | . | . | . | .
CN1CCN(S(=O)(=O)c2ccc(SCCOc3ccccc3)nc2)CC1 | . | . | . | . | . | .
COc1cc(NC(=O)COC(=O)Cc2ccsc2)cc(OC)c1 | 31 | . | . | . | . | .
Cc1ccc(-c2nnc(NC(=O)c3ccco3)o2)c(C)c1 | . | . | . | . | . | .
CCc1cc2ccc(OC)cc2nc1SCC(=O)Nc1cc(C)on1 | . | . | . | . | . | .
CC(C)Oc1cc(NC(=O)CS(=O)CC(=O)Nc2cccc(C(F)(F)F)c2)c(Cl)cc1Cl (centres undefined) | . | . | . | . | . | .
O=C(OCC(=O)N1CCCCC1)c1cccc(NS(=O)(=O)c2ccccc2)c1 | . | . | . | . | . | .
O=C(N/N=C/c1ccncc1)c1nn(Cc2ccccc2)c(=O)c2ccccc12 | . | . | . | . | . | .
O=C(C1CCC(CNS(=O)(=O)c2cccc3cccnc23)CC1)N1CCCC1 (centres undefined) | . | . | . | . | . | .
Cc1ccc(-n2ncc3c(=O)[nH]c(SCC(=O)N4CCCc5ccccc54)nc32)cc1 | . | . | . | . | . | .
COc1ccc(/C=N/Nc2nnc(C)n2N)cc1OC | . | . | 56.7 | . | ? | .
Cc1ccc(S(=O)(=O)N2CCN(CC(=O)N3CCOCC3)CC2)cc1 | . | . | . | . | . | .
COc1ccc(N2CCC(CNS(=O)(=O)c3cccc(C(F)(F)F)c3)C2)cc1 (centres undefined) | 38 | . | . | / | . | .
Cc1ccc(S(=O)(=O)N2[C@@H](c3ccc(Cl)cc3)C(C(=O)O)=CC[C@H]2c2ccc(C(C)C)cc2)cc1 | 38.9 | . | . | . | . | .
Cc1onc(-c2c(Cl)cccc2Cl)c1C(=O)NCCN1CCOCC1 | . | . | . | . | . | .
COc1cccc(OC)c1C(=O)Nc1ccccc1C(=O)N1CCCC1 | . | . | . | . | . | .
COc1cc(C(=O)Nc2ccc(Cl)c(C(F)(F)F)c2)cc(OC)c1OC | . | . | . | . | . | .
O=C(COC(=O)c1cccnc1)Nc1cccc2ccccc12 | 32.2 | . | . | . | . | .
CCOC(=O)c1ccc(CN(Cc2ccccc2C)S(=O)(=O)c2ccc(C(C)(C)C)cc2)cc1 | / | / | / | . | / | .
Nc1cc(N)cc(-c2nc3ccccc3[nH]2)c1 | . | . | 52.8 | . | . | .
N#Cc1c(N2CCN(C(=O)c3ccco3)CC2)nc(-c2ccccc2)c2c1CCCC2 | 32 | . | . | . | . | .
CCCc1cc(=O)[nH]c(SC(C)C(=O)N2c3ccccc3CC2C)n1 (centres undefined) | 44.0 | . | . | . | . | .
SMILES | D2 antagonist | B2AR arrestin | D2 PAM-1 | D2 PAM-2 | D2 ag-1 | D2 ag-2
Cc1ccnc(NC(=O)c2cc(-n3cnnc3)ccc2Cl)c1 | . | . | . | . | . | .
COCCn1c(C)cc(C(=O)COC(=O)c2ccc[nH]c2=O)c1C | 62 | . | . | . | . | .
CCOC(=O)c1ccc(NS(=O)(=O)c2c(C)[nH]c(C)c2C(=O)N2CCCCC2)cc1 | 69 | . | . | . | . | .
CC1(C)CC(=O)c2sc(NS(=O)(=O)c3ccc([N+](=O)[O-])cc3)nc2C1 | . | . | 53.7 | . | . | .
COc1ccc(S(=O)(=O)N2CCCCC2C)cc1 (centres undefined) | . | . | . | . | . | .
O=C(c1ccc(NC(=O)C2(c3ccccc3)CCOCC2)cc1)N1CCOCC1 | 31.7 | / | . | . | . | .
O=C(CN1CCOCC1)N1CCN(c2ccc([N+](=O)[O-])cc2)CC1 | 83.4 | . | . | . | . | .
COc1cc2oc(=O)c(Br)c(C)c2c(OC)c1OC | 39.1 | . | . | . | . | .
COc1ccc(NC(=O)C2CCN(C(=O)Nc3ccccc3)CC2)cc1S(=O)(=O)N(C)C | 77 | ? | . | . | . | .
COc1ccc(-c2cn[nH]c2-c2ccc(OCc3ccccc3)cc2O)cc1OC | . | . | . | . | . | .
Cc1ccc(N(C(=O)c2csnn2)C(C(=O)NC2CCCC2)c2ccncc2)c(C)c1 (centres undefined) | . | . | . | . | . | .
O=C(NCCc1ccc(O)c(O)c1)C1COc2ccccc2O1 (centres undefined) | . | . | . | . | 41 | .
CCOc1ccc2nc(NC(=O)Nc3ccccc3)sc2c1 | 32 | . | . | . | . | .
CC(C)(C)CC(=O)Nc1nnc(SCC(=O)N2CCCCC2)s1 | . | . | . | 32 | . | .
O=C(COc1ccc(Cl)cc1)Nc1ccc2[nH]ncc2c1 | 34.1 | . | . | . | . | .
O=C(Cc1ccc(Br)cc1)NC1CCN(Cc2ccccc2)CC1 | . | . | . | . | . | .
CSc1nc2sc3c(c2c(=O)[nH]1)CC(C)(C)OC3 | . | . | . | . | . | .
COc1ccc(C2Nc3ccc(Br)cc3C(c3ccccc3)N2CC(=O)O)cc1 (centres undefined) | 61 | . | . | . | . | .
COc1ccc(C(=O)N(CN2CCCC2=O)c2cc(C)on2)cc1OC | . | . | . | . | . | .
CCOc1ccc(N=C2C(=O)Nc3ccc(C)c(Br)c32)cc1 | 42.4 | . | . | . | . | .
COc1cccc(/C=N/NC(=O)CCc2c(C)n[nH]c2C)c1 | . | . | . | . | . | .
O=C1c2cccc(O)c2C(=O)c2c(O)cc(CO)cc21 | / | / | 88.9 | / | . | /
Cc1cc(S(=O)(=O)N2CCN=C2c2ccccc2)c(Cl)cc1Cl | . | . | . | . | . | 30
Nc1c(C(=O)N/N=C/c2ccc(F)cc2)oc2nc(-c3ccccc3)cc(-c3ccco3)c12 | / | . | . | . | . | .
COc1ccc(CCn2c(N)cc(=O)[nH]c2=S)cc1OC | . | . | . | 34 | . | .
